# Source: PubChem BioAssay
# Calls of active or inactive are those of the source. Unless noted, the rule behind the calls is not given here.
# How the values were obtained:
# [1] = Wnt pathway potentiators raising nuclear beta-catenin – imaging, WNT3A-conditioned medium, mouse C2C12, NPC library, primary screen (AID 1117326; in the data active = nuclear beta-catenin stimulation mostly above about 4.2%, no sharp cut-off; inactive = mostly below about 10%); details: stronger effect = higher value
# [2] = stimulators of insulin release from INS-1E, primary screen, cell-based, 5 mM glucose, NPC library (AID 1117329;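 active = compound raises insulin release from rat beta cells at 5 mM glucose, no numeric limit stated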); details: rat INS-1E insulin secretion, at 10 µM, stronger effect = higher value
# [3] = growth inhibition of GSK3B-pretreated HCT116 cells – cell-based, CellTiter-Glo, 0.2 to 20 µM (AID 1117336;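 active = compounds lowering colon cancer cell viability after pretreatment blocking the GSK3B kinase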); details: HCT116 viability after GSK3B inhibitor, at 20 µM, stronger effect = higher value
# [4] = inhibition of endothelial tube formation, primary screen, imaging, VEGF stimulated, CD31 staining, tube area, NPC library (AID 1117340;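 active = compound that reduces growth-factor-driven endothelial tube area in a mixed cell culture, no cutoff stated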); details: VEGF-stimulated ADSC/ECFC co-culture, at 10 µM, stronger effect = higher value
# [5] = GLP1 release stimulators, primary, NCI-H716, NPC library (AID 1117341;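 active = compound raises GLP1 secretion from the human gut endocrine cells, with no numeric limit stated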); details: NCI-H716 cells, at 10 µM, stronger effect = higher value
# [6] = HCT116 colon cancer cell growth inhibition, primary screen, CellTiter-Glo luminescence, NPC library (AID 1117342;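 active = compounds that lower survival of HCT116 colon cancer cells in the luminescence readout, no numeric limit stated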); details: at 20 µM (top of the series)
# [7] = reduced SW480 viability measured with CellTiter-Glo, NPC library, primary (AID 1117343;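 active = compounds that lower viability of the colon cancer cells in the luminescence readout, with no numeric limit stated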); details: CellTiter-Glo luminescence; at 20 µM (top of the series)
# [8] = NPC library primary testing for decreased DLD-1 cell viability via CellTiter-Glo (AID 1117346;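 active = compounds that lower survival of DLD-1 colon cancer cells in the luminescence readout, no cutoff given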); details: DLD-1 viability, CellTiter-Glo luminescence; at 20 µM (top of the series)
# [9] = liver-stage malaria parasite load reduction – cell-based, known kinase inhibitor set, luminescence, hepatoma host viability (AID 624392); details: Plasmodium liver stage in hepatoma cells, luciferase luminescence, concentration not given here; liver cell % of control: measured here: host liver cell viability; parasite % of control: stronger effect = lower value;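 note: infected cells incubated roughly two days before readout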
# [10] = altered dexamethasone sensitivity, NF-kB reporter, cell-based, luciferase, IL-1B stimulus (AID 624486); details: IL-1B + dexamethasone, luminescence; percent of negative control (+Dex): actives lie on both sides, concentration not given here; z-score: measured here: IL-1B alone, no Dex;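 for percent of negative control (+Dex): 100% = mean signal of vehicle control wells on the plate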
# [11] = C. elegans survival during P. aeruginosa infection – whole organism (AID 651566);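 note: tested at 14 µM; sign flipped so higher z means a lower ratio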; details: C. elegans killed by P. aeruginosa, survival ratio
# [12] = pro-inflammatory signaling induction in mouse macrophages – cell-based, murine, luminescence (AID 652131); details: murine macrophage pro-inflammatory reporter, stronger effect = higher value
# [13] = molecular target: Cellular tumor antigen p53 (Homo sapiens) (UniProt P04637); test: GFP-p53 level modulators in HPV16+ cells – imaging, known kinase inhibitor set, EGFP/DsRed ratio (AID 1053116); details: GFP-p53 stability, stronger effect = higher value; EGFP object count: measured here: GFP-p53 positive objects count;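 note: cells exposed to compounds for 24 h at 37 °C before reading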
# [14] = inducers of IRF3 signaling, differentiated THP-1 – cell-based, PMA-stimulated THP-1, luminescence (AID 1053176); details: PMA-differentiated THP-1, IRF3 reporter luminescence; stronger effect = higher value
# [15] = MELAS cybrid and Rieske KO viability enhancers – cell-based, MELAS cybrids, Rieske KO mouse fibroblasts, CellTiter-Glo, primary screen (AID 1508586;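 active = mean z-score across replicates of 1.96 or higher in either the MELAS or the Rieske mutant cell line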;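 note: z relative to plate mean and SD of compound and empty wells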); details: low glucose
# Sequence of Cellular tumor antigen p53 (Homo sapiens) (P04637 whole entry, looked up): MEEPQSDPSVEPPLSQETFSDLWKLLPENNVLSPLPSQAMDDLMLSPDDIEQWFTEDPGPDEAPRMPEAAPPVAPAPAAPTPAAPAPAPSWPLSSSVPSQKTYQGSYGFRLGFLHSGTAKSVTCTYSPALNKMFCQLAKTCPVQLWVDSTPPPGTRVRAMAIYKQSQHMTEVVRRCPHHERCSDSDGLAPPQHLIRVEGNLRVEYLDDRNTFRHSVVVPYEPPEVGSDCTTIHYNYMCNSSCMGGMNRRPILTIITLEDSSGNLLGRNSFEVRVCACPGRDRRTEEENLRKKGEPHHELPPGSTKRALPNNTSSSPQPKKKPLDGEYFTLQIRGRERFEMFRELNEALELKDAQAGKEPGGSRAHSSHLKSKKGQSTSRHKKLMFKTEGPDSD
smiles,measurement,setting,value
COP(=S)(OC)Oc1ccc(S(N)(=O)=O)cc1,nuclear beta-catenin stimulation,[1]; at 10 µM,0.4% (inactive)
same,nuclear beta-catenin stimulation,"[1]; stimulation, at 2 µM",1.1%
same,insulin secretion stimulation,[2],-1.7% (inactive)
same,viability decrease,[3],-4.35% (inactive)
same,tube area decrease,[4],-30.3% (inactive)
same,GLP1 secretion stimulation,[5],1.6% (inactive)
same,inhibition of viability,[6],-18.1% (inactive)
same,viability decrease (inhibition),[7],4.3% (inactive)
same,viability decrease (inhibition),[8],-0.7% (inactive)
COc1ccc2c(C(=O)c3ccc(Cl)cc3)c(C)n(CC(=O)O)c2c1,nuclear beta-catenin stimulation,[1]; at 10 µM,-0.1% (inactive)
same,nuclear beta-catenin stimulation,"[1]; stimulation, at 2 µM",-0.8%
same,insulin secretion stimulation,[2],1.05% (inactive)
same,viability decrease,[3],13.7% (inactive)
same,tube area decrease,[4],-18.1% (inactive)
same,GLP1 secretion stimulation,[5],-0.1% (inactive)
same,inhibition of viability,[6],8% (inactive)
same,viability decrease (inhibition),[7],22.3% (inactive)
same,viability decrease (inhibition),[8],-3.8% (inactive)
CC(=O)C1CCOC1=O (stereo not given),nuclear beta-catenin stimulation,[1]; at 10 µM,-0.1% (inactive)
same,nuclear beta-catenin stimulation,"[1]; stimulation, at 2 µM",1.2%
same,insulin secretion stimulation,[2],3.7% (inactive)
same,viability decrease,[3],13.5% (inactive)
same,tube area decrease,[4],-5% (inactive)
same,GLP1 secretion stimulation,[5],2.7% (inactive)
same,inhibition of viability,[6],16.7% (inactive)
same,viability decrease (inhibition),[7],1.5% (inactive)
same,viability decrease (inhibition),[8],1.4% (inactive)
CC(Cc1ccccc1)NC=O (stereo not given),nuclear beta-catenin stimulation,[1]; at 10 µM,-2.3% (inactive)
same,nuclear beta-catenin stimulation,"[1]; stimulation, at 2 µM",-0.1%
same,insulin secretion stimulation,[2],1.5% (inactive)
same,viability decrease,[3],-5.7% (inactive)
same,tube area decrease,[4],1.3% (inactive)
same,GLP1 secretion stimulation,[5],-5.4% (inactive)
same,inhibition of viability,[6],8.8% (inactive)
same,viability decrease (inhibition),[7],16.7% (inactive)
same,viability decrease (inhibition),[8],-4.6% (inactive)
O=C(NC1NNC2NNC(c3cccnc3)CC21)C1CC1 (stereo not given),liver cell % of control,[9],79.6%
same,parasite % of control,[9],32.1% (inactive)
same,percent of negative control (+Dex),[10],166% (active)
same,z-score,[10],-0.58
same,z-score,[11],-1.13 (inactive)
same,z-score,[12],4.01 (inactive)
same,EGFP object count,[13],52
same,EGFP/DsRed ratio,[13],0.68 (active)
same,fraction signal,[14],0.001 (inactive)
same,z-score,"[15]; MELAS cybrid survival, CellTiter-Glo 48 h, stronger effect = higher value",-1.09 (inactive)
same,z-score,"[15]; Rieske KO mouse fibroblast survival, CellTiter-Glo 72 h",-0.386
CCOC(=O)NC(C)(C)Cc1ccc(Cl)cc1,nuclear beta-catenin stimulation,[1]; at 10 µM,7.3% (inactive)
same,nuclear beta-catenin stimulation,"[1]; stimulation, at 2 µM",-2.9%
same,insulin secretion stimulation,[2],2.1% (inactive)
same,viability decrease,[3],13.6% (inactive)
same,tube area decrease,[4],65.4% (active)
same,GLP1 secretion stimulation,[5],-1.8% (inactive)
same,inhibition of viability,[6],61.4% (active)
same,viability decrease (inhibition),[7],31.1% (inactive)
same,viability decrease (inhibition),[8],3.85% (inactive)
O=C1C(I)=CC(=C(c2cc(I)c(O)c(I)c2)c2ccccc2C(=O)O)C=C1I,nuclear beta-catenin stimulation,[1]; at 10 µM,43.7% (active)
same,nuclear beta-catenin stimulation,"[1]; stimulation, at 2 µM",1.8%
same,insulin secretion stimulation,[2],-0.1% (inactive)
same,viability decrease,[3],98.7% (active)
same,tube area decrease,[4],106% (active)
same,GLP1 secretion stimulation,[5],-3.3% (inactive)
same,inhibition of viability,[6],99.3% (active)
same,viability decrease (inhibition),[7],100% (active)
same,viability decrease (inhibition),[8],100% (active)
